Test results as given in PubChem BioAssay AID504467 (National Center for Advancing Translational Sciences (NCATS), 2011).
The whole screen tested about 330,000 compounds, of which about 7,700 (2.3%) were called active. A call without a number means that no potency is given here. About 26% were inconclusive and are not listed. This is one part of a sample in which actives are shown more often than they occur. Calls follow the shape of the dose curve; as a rule, active = well fitted inhibition curve with a large enough effect; inconclusive = small, poorly fitted or top-dose-only effect, or effect the other way; inactive = flat fitted curve, though single readings scatter.

experiment: qHTS screen for small molecules that inhibit ELG1-dependent DNA repair in human embryonic kidney (HEK293T) cells expressing luciferase-tagged ELG1; details: HEK293T ELG1-luciferase reporter, luminescence, 16 h, DNA damage induced by 5-fluorouridine; series mostly up to 46.1 µM; also: nearly all actives have a fitted effect of over 55% in size
How it was run: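 5-Fluorouridine DNA damage + compound/DMSO, 2,000 cells/well, 16 h, 37 °C/5% CO2. ONE-Glo, 30 min RT, luminescence. Readout = decrease in reporter signal.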
Potency is read from the fitted curve at half-maximal effect.

Compound | Potency
CCCCNC(=O)N(O)C1N(/N=C/c2ccccc2O)C(=S)SC1(C)C (stereo not drawn) | inactive
COc1ccc(OC)c(NC(=O)COC(=O)Cc2ccsc2)c1 | inactive
COc1ccccc1CNC(=O)C1CCCN(S(=O)(=O)c2cccc3cccnc23)C1 (stereo not drawn) | inactive
CCS(=O)(=O)Nc1ccc(C2=NN(S(=O)(=O)c3ccc(F)cc3)C(c3ccco3)C2)cc1 (stereo not drawn) | 20.6 µM (active)
c1ccc2c(NCC3CCCO3)nc(-c3ccncc3)nc2c1 (stereo not drawn) | 18.4 µM (active)
Cc1oc2c(c1C(=O)N1CCOCC1)C(=O)c1ccccc1C2=O | 4.61 µM (active)
CC(=O)c1ccc(N2CCN(C(=O)c3ccc(Cl)c(S(=O)(=O)NC4CC4)c3)CC2)c(F)c1 | inactive
CCN([C@H](CO)C(C)C)S(=O)(=O)c1ccccc1Br | inactive
CNC(=O)c1ccc(NC(=O)c2cccc(C(F)(F)F)c2)cc1 | inactive
O=C(CSc1nc2ccccc2c(=O)n1Cc1ccc(F)cc1)NCC1CCCO1 (stereo not drawn) | inactive
O=S(=O)(c1cccs1)N1CCN(CCOc2ccccc2)CC1 | inactive
COc1ccc(C)cc1NC(=O)CSc1nnc2ccc(-c3ccccn3)nn12 | inactive
CCOC(=O)N1CCN(CC(=O)Nc2ccc(F)cc2)CC1 | inactive
CS(=O)(=O)c1ccc2nc(NC(=O)C3CCCCC3)sc2c1 | 3.66 µM (active)
Cc1ccc(NC(=O)CCCNC(=O)c2ccc(Cl)cc2)cc1S(=O)(=O)N1CCOCC1 | inactive
O=C(O[C@@H]1[C@H](Cc2ccccc2)NS(=O)(=O)[C@H]2C[C@@H]3C=C[C@]12O3)c1ccccc1Br | inactive
COc1ccc(-c2nc(CS(=O)(=O)CC(=O)NCc3cccc(Br)c3)c(C)o2)cc1 | inactive
COCCN(Cc1ccccc1)C(=O)Cc1ccc(S(=O)(=O)N2CCOCC2)s1 | inactive
C/C(=C\c1ccco1)CN1CCC(N2CCC(C(=O)N3CCOCC3)CC2)CC1 | inactive
O=C1COc2ccc(C(=O)COC(=O)c3cccnc3Cl)cc2N1 | inactive
COc1ccc(CC(=O)N[C@@H]2c3cc(OC)c(OC)cc3C[C@H]2OCc2ccccc2)cc1 | inactive
NS(=O)(=O)c1ccc(NC(=O)COC(=O)c2cc3ccccc3oc2=O)cc1 | inactive
CCN(CC(=O)Nc1cccc(S(=O)(=O)N2CCCCC2)c1)Cc1ccccc1 | inactive
CN(C)c1ccc(Nc2c3c4c(cccc4n(C)c2=O)C(=O)c2ccccc2-3)cc1 | 7.31 µM (active)
COc1ccc(CNC(=O)CN(C(=O)c2csnn2)c2cnc3ccccc3c2)cc1 | inactive

Compound | Potency
CCn1nc(C(=O)NNC(=O)C2CSC3(C)CCC(=O)N23)c2ccccc2c1=O (stereo not drawn) | inactive
COc1ccc(CC(=O)NC2CCSc3ccccc32)cc1OC (stereo not drawn) | inactive
COc1ccc(-c2nnc(SCC(=O)NC3CCCCC3)o2)cc1OC | inactive
COc1ccc(CCNC(=O)CSc2nnc(-c3cccc(F)c3)o2)cc1OC | inactive
Cc1ncoc1C(=O)N1CCCC(C(=O)c2ccc3c4c(cccc24)CC3)C1 (stereo not drawn) | 16.4 µM (active)
O=C(CNC(=O)c1cccs1)N/N=C/c1cccc(Br)c1 | inactive
Cc1ccc(NC(=S)N(CCN2CCCCC2)Cc2ccco2)cc1C | inactive
CC(C)C[C@H](NC(=O)N1CC(=O)Nc2ccccc21)C(=O)N[C@H](Cc1ccccc1)C(=O)O | inactive
CC(Sc1ccccc1F)C(=O)Nc1cccc(S(=O)(=O)N2CCOCC2)c1 (stereo not drawn) | inactive
CC(C)(C)OC(=O)C[C@H]1C/C=C\C[C@@H](CC(=O)N[C@H](CO)Cc2ccccc2)C(=O)NC[C@@H](c2ccccc2)OC1=O | inactive
CC(=O)Oc1ccc2c(=O)oc(-c3ccc([N+](=O)[O-])cc3)nc2c1 | inactive
O=C(COc1ccc(Br)cc1F)NCC1(N2CCCCC2)CCCCC1 | inactive
Cc1nc2ccccc2c(=O)n1Cc1ccc([N+](=O)[O-])cc1 | inactive
COc1ccc(NS(=O)(=O)c2ccc(C)c(C(=O)NCC(c3cccs3)N3CCOCC3)c2)cc1 (stereo not drawn) | inactive
CC(C)(C)n1ncc2c(=O)n(Cc3ccc(Cl)cc3)cnc21 | 20.6 µM (active)
CCOc1ccc(NC(=O)COc2ccc(S(=O)(=O)N3CCCC3)cc2)cc1 | inactive
O=C(C1CCN(C2CCN(Cc3cccc4c3OCO4)CC2)CC1)N1CCOCC1 | inactive
CCOC(=O)c1nc(Nc2ccc(C(=O)OC)cc2)c2ccccc2n1 | 4.11 µM (active)
CCCCC(C(=O)OCC(=O)c1ccc(OC)cc1)N1C(=O)c2ccccc2C1=O (stereo not drawn) | inactive
O=C(NCCc1ccc(F)cc1)c1ccc(S(=O)(=O)N2CCCCC2)cc1 | inactive
O=C(CN1C(=O)c2ccccc2S1(=O)=O)NC1CCCCC1 | inactive
Cn1c(CC(=O)NNC(=O)c2ccccc2F)nc2ccccc21 | inactive
COc1ccc(-c2c(-c3cc(OC)cc(OC)c3)n(C)c3ccc(-c4ccn[nH]4)cc23)cc1 | 6.51 µM (active)
CC1CC(C)CN(CCCNC(=O)c2csc3c2CCCCC3)C1 (stereo not drawn) | inactive
Cn1c(=O)c2sccc2n(Cc2ccc(Br)cc2)c1=O | inactive

Compound | Potency
COc1ccc(OC)c(Nc2nc3ccccc3n3cnnc23)c1 | 14.6 µM (active)
COc1ccc(S(=O)(=O)Nc2cccc3c2O[C@H](CN(C)S(=O)(=O)c2ccc(OC)cc2)[C@@H](C)CN([C@H](C)CO)C3=O)cc1 | inactive
O=C1C(=O)N(CCN2CCOCC2)C(c2cccc(Cl)c2)/C1=C(/O)c1ccc2c(c1)OCO2 (stereo not drawn) | inactive
Cc1cccn2c(=O)c3cc(C(=O)NCC4CCCO4)c(=N)n(Cc4ccc(F)cc4)c3nc12 (stereo not drawn) | inactive
Cc1ccc(NC(=O)C2CC2)cc1S(=O)(=O)N1CCOCC1 | inactive
CC(=O)N1c2ccc(S(=O)(=O)N3CCC(C(=O)N4CCN(c5ccccc5)CC4)CC3)cc2CC1C (stereo not drawn) | inactive
COc1ccccc1CN1CCN(C(c2ccccc2)c2ccccc2)CC1 | inactive
Oc1ccc(N=Cc2c(O)ccc3ccccc23)cc1 | inactive
CC(Cc1ccccc1)C(=O)N(C)Cc1ccccc1 (stereo not drawn) | inactive
CCNC(=S)N(CCc1c(C)[nH]c2ccc(C)cc12)Cc1ccco1 | inactive
COc1ccc(CCNC(=O)C2CCCN(Cc3nc(-c4cccc(Cl)c4)oc3C)C2)cc1OC (stereo not drawn) | 10 µM (active)
O=C(O)CCCn1c(=O)c2cccn2c2ccc(F)cc21 | inactive
COc1ccc(C2(c3ccc(OC)cc3)NC(=O)N(CC(=O)Nc3cc(C)on3)C2=O)cc1 | inactive
C=CCSc1nsc(NC(=O)Nc2cccc(C(C)=O)c2)n1 | 7.3 µM (active)
COc1ccc2nc(/N=C(\N)NC(=O)Nc3ccccc3)nc(C)c2c1 | inactive
Cc1ccccc1CN1CCC(C(=O)Nc2ccc(Oc3cccnc3)cc2)CC1 | inactive
CC1CN(S(=O)(=O)c2ccc(C(=O)Nc3sccc3C(N)=O)cc2)CC(C)O1 (stereo not drawn) | 18.4 µM (active)
COc1ccc(NC(C)=O)cc1NC(=O)CN1CCN(C2c3ccccc3-c3ccccc32)CC1 | 0.92 µM (active)
O=S(=O)(c1cccs1)N1CCN(Cc2ccccc2)CC1 | inactive
Cc1ccc(NC(=O)C/C(N)=N/O)cc1Cl | inactive
O=C(c1cc2cc(F)ccc2[nH]1)N1CCN(c2ccc(F)cc2)CC1 | inactive
CCc1ccc(NC(=O)CSc2nnc(-c3cnccn3)n2Cc2ccco2)cc1 | inactive
COc1ccccc1NC(=O)Nc1nc(CC(=O)Nc2ccccc2F)cs1 | inactive
CCN(CC)C(=O)[C@H]1CC(CC(=O)NCc2ccco2)C(=O)N2CCc3c([nH]c4ccccc34)[C@]12C (stereo partly drawn) | inactive
CCN(CC)S(=O)(=O)c1cc(C(=O)Nc2cc(S(=O)(=O)N3CCOCC3)ccc2N2CCCC2)ccc1F | inactive

Compound | Potency
CC(NC(=O)COC(=O)c1ccc2ccccc2n1)c1ccccc1 (stereo not drawn) | inactive
CCC(CO)Oc1cc(NC(=O)c2ccc(Cl)cc2)c2ncn(C(C)C)c2c1 (stereo not drawn) | inactive
Cc1cnc(C(=O)N2CCCC(N3CCN(c4ccccc4F)CC3)C2)cn1 (stereo not drawn) | inactive
CCc1cc2c(NC(Cc3ccccc3)C(=O)O)ncnc2s1 (stereo not drawn) | inactive
COc1ccc(NS(=O)(=O)c2ccc(Oc3c(C#N)cccc3C#N)cc2)cc1 | 2.31 µM (active)
O=C(NCC1CCCO1)c1cc(-c2ccccc2)nc2ccccc12 (stereo not drawn) | inactive
O=C(CSc1nnc(COc2ccc(Cl)cc2)n1Cc1ccco1)N1CCNC1=O | inactive
O=C(NCc1ccccc1)c1ccc(S(=O)(=O)Nc2cccc(C(F)(F)F)c2)cc1 | 13 µM (active)
CCc1nc(N2CCN(c3nc(C)cc(C)n3)CC2)c2oc3ccccc3c2n1 | inactive
COc1cc([N+](=O)[O-])ccc1NC(=S)N1CCN(c2ccccn2)CC1 | inactive
COc1ccc(NC(=O)c2sc(N)nc2-c2ccccc2)cc1 | inactive
CC1Oc2ccccc2N(Cc2cccnc2)C1=O (stereo not drawn) | inactive
CC(OC(=O)/C=C/c1ccccc1)C(=O)Nc1ccc(C(N)=O)cc1 (stereo not drawn) | inactive
N#Cc1cc([N+](=O)[O-])ccc1NC(=O)COC(=O)c1cnccn1 | inactive
CCC1(CC)NC(=O)N(CC(=O)OCC(=O)c2cc(C)c(C)cc2C)C1=O | inactive
CCOC(=O)c1ccc(Nc2cc(C)nc3nc(C)nn23)cc1 | inactive
CCc1nc(Nc2ccc3nccnc3c2)c2oc3ccccc3c2n1 | 2.59 µM (active)
CCOc1ccc(CC(=O)NCCS(=O)(=O)N2CCN(c3ccccc3)CC2)cc1 | inactive
CC(C)(C)NS(=O)(=O)NC(=O)C1=C(N2CCCC2)COC1=O | inactive
CCC1Nc2ncnc(N3CCN(c4ccccc4)CC3)c2N(Cc2ccc(Cl)cc2)C1=O (stereo not drawn) | inactive
Cc1ccccc1NC(=O)NCC1CCN(Cc2cccc(Cl)c2)CC1 | inactive
Cc1ccc(-c2csc(N3CCN(c4cc5c(cc4Cl)nc(-c4ccncc4)n5CCOCCO)CC3)n2)cc1 | inactive
CCOc1ccc(CCNC(=O)CN2C(=O)NC3(CCc4ccccc43)C2=O)cc1OCC (stereo not drawn) | inactive
